This note sets out measurements from PubChem BioAssay.

Where “and” joins values, the source holds several entries; their conditions need not be identical. Equal values may be shown once. Calls of active or inactive are those of the source.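 How the source made its calls, unless noted: active means z-score of at least 1.8 in each of two replicates, scored against plate mean and spread of sample wells; inactive means the rest.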

Test [1] can be described thus: sensitizers of A549 cells to miR-34 induction, primary screen, imaging, A549 dox-inducible miR-34, nuclei and caspase counts (AID 1347080;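 active means compounds whose cell count with miR-34 switched on is under 0.7 times the count with it off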). As to conditions: A549 miR-34 inducible, Hoechst nuclei count, 48 h.
In test [2] the target is NAD(+) hydrolase SARM1 (Homo sapiens) (UniProt Q6SZW1). Description: SARM1 TIR NADase inhibitors, cell lysate, NAD-Glo luminescence (AID 1508614;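 active means compound whose remaining NAD level is above about 45 nM, limit read from the data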). Particulars: SAM-TIR HEK293T lysate NADase, at 1 µM, stronger effect = higher value.
Sequence of NAD(+) hydrolase SARM1 (Homo sapiens) (Q6SZW1 whole entry, looked up, the tested form may be a part): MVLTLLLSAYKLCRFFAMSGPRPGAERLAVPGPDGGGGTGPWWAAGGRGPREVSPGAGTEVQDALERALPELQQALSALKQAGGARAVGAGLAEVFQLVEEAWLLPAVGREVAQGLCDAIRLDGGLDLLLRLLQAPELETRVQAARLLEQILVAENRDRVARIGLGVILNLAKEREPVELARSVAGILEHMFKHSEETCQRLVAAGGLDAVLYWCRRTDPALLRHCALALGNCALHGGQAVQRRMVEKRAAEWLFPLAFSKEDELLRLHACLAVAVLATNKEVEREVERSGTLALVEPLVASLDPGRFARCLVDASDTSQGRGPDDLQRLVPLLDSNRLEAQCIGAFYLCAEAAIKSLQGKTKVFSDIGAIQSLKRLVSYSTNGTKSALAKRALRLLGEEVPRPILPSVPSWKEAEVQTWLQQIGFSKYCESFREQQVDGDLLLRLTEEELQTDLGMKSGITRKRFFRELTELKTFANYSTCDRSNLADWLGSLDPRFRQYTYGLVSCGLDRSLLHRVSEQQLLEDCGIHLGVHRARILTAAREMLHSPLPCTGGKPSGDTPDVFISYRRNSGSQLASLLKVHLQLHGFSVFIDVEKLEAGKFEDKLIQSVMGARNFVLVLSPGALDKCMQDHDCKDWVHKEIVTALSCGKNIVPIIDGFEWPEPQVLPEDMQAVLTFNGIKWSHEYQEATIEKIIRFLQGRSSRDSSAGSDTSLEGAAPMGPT
For test [3], the target named is Mitogen-activated protein kinase 7 (Homo sapiens) (UniProt Q13164). As to the kind of experiment: ERK5 transactivation activators in reporter cells, primary screen, cell-based, HTS (AID 1508626;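 active means luciferase signal above three times the same-plate solvent-only control wells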;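 further: luciferase driven by Gal4-ERK5 fusion binding five Gal4 sites before minimal TATA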). As to conditions: HeLa Gal4-ERK5 transactivation, 18 h, at 5 µM, stronger effect = higher value.
Sequence of Mitogen-activated protein kinase 7 (Homo sapiens) (Q13164 whole entry, looked up, the tested form may be a part): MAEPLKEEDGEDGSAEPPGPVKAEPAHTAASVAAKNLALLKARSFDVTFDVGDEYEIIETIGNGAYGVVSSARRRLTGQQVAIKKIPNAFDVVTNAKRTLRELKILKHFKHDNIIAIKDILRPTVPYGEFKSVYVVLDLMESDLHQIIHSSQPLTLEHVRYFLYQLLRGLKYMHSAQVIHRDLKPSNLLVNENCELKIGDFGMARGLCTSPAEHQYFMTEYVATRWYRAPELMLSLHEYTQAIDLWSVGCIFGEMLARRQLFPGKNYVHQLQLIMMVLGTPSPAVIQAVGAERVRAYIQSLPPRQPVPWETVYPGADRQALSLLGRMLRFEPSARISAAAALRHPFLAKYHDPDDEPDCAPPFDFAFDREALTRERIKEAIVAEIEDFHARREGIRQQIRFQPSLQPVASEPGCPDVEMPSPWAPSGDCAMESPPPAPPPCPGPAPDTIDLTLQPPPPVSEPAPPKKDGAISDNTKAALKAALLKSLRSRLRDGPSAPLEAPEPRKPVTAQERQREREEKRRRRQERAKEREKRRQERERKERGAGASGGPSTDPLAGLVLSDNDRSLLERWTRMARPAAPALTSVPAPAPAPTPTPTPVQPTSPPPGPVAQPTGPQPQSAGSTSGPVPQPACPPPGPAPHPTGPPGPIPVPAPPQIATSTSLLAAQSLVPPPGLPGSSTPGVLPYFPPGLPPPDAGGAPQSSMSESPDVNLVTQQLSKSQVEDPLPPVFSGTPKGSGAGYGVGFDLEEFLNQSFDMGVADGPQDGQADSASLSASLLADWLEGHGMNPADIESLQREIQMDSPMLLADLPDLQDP
Test [4] can be described thus: viability rescue of complex I mutant cybrids, primary screen, cell-based, galactose medium, ATP luminescence (AID 1645843).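 Further: positive z means more ATP and so rescue of galactose-driven cybrid death.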 As to conditions: complex I mutant cybrid cells, 72 h, stronger effect = higher value.
A short description of test [5]: phospholipid biosynthesis inhibitors in animal cells, primary screen, cell-based, LOPAC library, screen 4 (AID 1347384; call rule not given here). As to conditions: phospholipid biosynthesis inhibition screen, at 10 µM.
A short description of test [6]: survival rescue of mitochondrial mutant cells in low glucose, primary screen, MELAS cybrids, Rieske KO mouse fibroblasts, CellTiter-Glo (AID 1508586;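 active means mean z-score across replicates of 1.96 or higher in either the MELAS or the Rieske mutant cell line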;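 further: z relative to plate mean and SD of compound and empty wells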). In general terms: Cellular ATP, detected with luciferase, serves as a proxy for viable cell number.
Setting [7] is: stronger effect = lower value, cell number ratio, induced over uninduced.
[8] abbreviates: measured here: relative caspase fold change +Dox/-Dox.
[9] abbreviates: measured here: total cells with miR-34 induction, stronger effect = lower value.
The mark [10] stands for this setting: measured here: total cells without miR-34 induction.
Setting [11] is: MELAS cybrid survival, CellTiter-Glo 48 h, stronger effect = higher value.
[12] abbreviates: Rieske KO mouse fibroblast survival, CellTiter-Glo 72 h.

As for `Cc1cc(C(C)(C)C)c(O)c(C(C)(C)C)c1`, the fold change in test [1] (setting [7]) is 0.871 (inactive); in test [1] (setting [8]), 0.986. Further, the values for the cell count in test [1] (setting [9]) and in test [1] (setting [10]) were 10700 and 12300, respectively. Also, the remaining NAD in test [2] was 10 nM (inactive). Further, the luciferase signal in test [3] is 20 AU (inactive).
For `COc1cc(C)c(Cc2cnc(N)nc2N)cc1OC`, the fold change is 0.944 (inactive) in test [1] (setting [7]) and 1.06 in test [1] (setting [8]). In addition, the cell count in test [1] (setting [9]) came out at 9440; in test [1] (setting [10]), 10000. In addition, in test [4], the z-score was 0.02 (inactive).
With `NC(=O)c1ccccc1O`, the results for the fold change in test [1] (setting [7]) and in test [1] (setting [8]) were 0.92 (inactive) and 3.12, respectively. Moreover, the results for the cell count in test [1] (setting [9]) and in test [1] (setting [10]) were 11700 and 12800, respectively. In addition, the remaining NAD in test [2] is 10 nM (inactive). Besides, in test [3], the luciferase signal is 56 AU (inactive).
In the case of `NC1CCN(c2cccc(Cl)n2)CC1`, the fold change was 0.969 (inactive) and 0.942 (inactive) in test [1] (setting [7]); 1.72 and 1.85 in test [1] (setting [8]). In addition, the cell count in test [1] (setting [9]) was 9480 and 9570; in test [1] (setting [10]), 9780 and 10200. The z-score in test [4] was 0.81 (inactive) and 0.31 (inactive).
On to `C=Cc1c(C)c2cc3[nH]c(cc4nc(cc5nc(cc1[nH]2)C(C)=C5CCC(=O)O)C(CCC(=O)O)=C4C)c(C)c3C=C`, for which the fold change in test [1] (setting [7]) was 1.04 (inactive); in test [1] (setting [8]), 1.36. For the same compound, the values for the cell count in test [1] (setting [9]) and in test [1] (setting [10]) were 9230 and 8840, respectively. In test [2], the remaining NAD was 10 nM (inactive). Besides, the luciferase signal in test [3] is 56 AU (inactive). The z-score in test [4] was -0.23 (inactive).
In the case of `NCC1CCC(C(=O)Oc2ccc(CCC(=O)O)cc2)CC1` (stereo not given), the fold change in test [1] (setting [7]) was 0.97 (inactive); in test [1] (setting [8]), 1.97. Further, the cell count in test [1] (setting [9]) was 9870; in test [1] (setting [10]) it was 10200. Further, the z-score in test [4] is 0.62 (inactive).
`C[C@@H]1CN(CCCn2c3ccccc3c3ccccc32)C[C@H](C)N1`: the fold change in test [1] (setting [7]) was 0.959 (inactive); in test [1] (setting [8]), 0.675. Besides, the cell count in test [1] (setting [9]) was found to be 8000; in test [1] (setting [10]), 8340. The z-score in test [4] was -0.695 (inactive).
Turning to `O=C(O)c1ccc(S(=O)(=O)N(Cl)Cl)cc1`, the fold change in test [1] (setting [7]) was 0.899 (inactive); in test [1] (setting [8]), 0.716. The figures for the cell count in test [1] (setting [9]) and in test [1] (setting [10]) were 11500 and 12800, respectively. For the same compound, in test [2], the remaining NAD is 10 nM (inactive). In addition, the luciferase signal in test [3] is 48 AU (inactive).
As to `CC(=O)Oc1cccc(O)c1`, the results for the fold change in test [1] (setting [7]) and in test [1] (setting [8]) were 0.87 (inactive) and 5.2, respectively. Also, the cell count turned out to be 11300 in test [1] (setting [9]) and 13000 in test [1] (setting [10]). In addition, the remaining NAD in test [2] was 10 nM (inactive). In addition, the luciferase signal in test [3] is 20 AU (inactive).
`CC(=O)NO`: the fold change in test [1] (setting [7]) is 0.922 (inactive); in test [1] (setting [8]) it was 0.946. The cell count in test [1] (setting [9]) was 11300; in test [1] (setting [10]) it was 12300. Also, the remaining NAD in test [2] was 10 nM (inactive). Also, the luciferase signal in test [3] was 52 AU (inactive).
Take `CC1CCN(CCCC(=O)c2ccc(F)cc2)CC1`: the fold change is 0.922 (inactive) and 0.888 (inactive) and 0.964 (inactive) in test [1] (setting [7]); 0.574 and 0.823 and 1.18 in test [1] (setting [8]). In addition, the cell count in test [1] (setting [9]) was 9000 and 9720 and 9030; in test [1] (setting [10]), 9760 and 10900 and 9370. In addition, the z-score in test [4] is 0.28 (inactive) and -0.14 (inactive).
For the compound `O=C(OCc1ccccc1)c1ccccc1`, the results for the fold change in test [1] (setting [7]) and in test [1] (setting [8]) were 0.956 (inactive) and 3.44, respectively. The cell count is 12000 in test [1] (setting [9]) and 12500 in test [1] (setting [10]). In addition, in test [2], the remaining NAD is 10 nM (inactive). Moreover, the luciferase signal in test [3] is 88 AU (inactive).
As for `CCN(CC)CC1CCCCN1CC(=O)N1c2ccccc2C(=O)Nc2cccnc21` (stereo not given), the fold change in test [1] (setting [7]) is 0.915 (inactive) and 0.926 (inactive); in test [1] (setting [8]), 1.68 and 0.696. In addition, the cell count in test [1] (setting [9]) is 10100 and 9240; in test [1] (setting [10]), 11000 and 9980. Also, in test [4], the z-score is 0.18 (inactive) and -0.135 (inactive).
As to `OCc1cc(C(O)CNCCCCCCOCCCCc2ccccc2)ccc1O` (stereo not given), the result in test [5] was inactive. Also, the z-score is 0.496 (inactive) and 0.0699 (inactive) in test [6] (setting [11]); -0.33 and 0.063 in test [6] (setting [12]).
As to `OCCOCCN1CCN(C2=Nc3ccccc3Sc3ccccc32)CC1`, the z-score in test [6] (setting [11]) is -0.365 (inactive) and 0.666 (inactive) and 0.0103 (inactive); in test [6] (setting [12]), -0.209 and 0.244 and 1.08; in test [4] it was -0.095 (inactive) and 0.115 (inactive). In test [2], the remaining NAD is 10 nM (inactive). Moreover, in test [3], the luciferase signal was 48 AU (inactive).
Take `Brc1c(NC2=NCCN2)ccc2nccnc12`: the call in test [5] was inactive. Also, the z-score was -0.224 (inactive) and -0.413 (inactive) in test [6] (setting [11]); -0.21 and -1.29 in test [6] (setting [12]); 0.235 (inactive) and -0.385 (inactive) and -0.11 (inactive) in test [4].
Turning to `C[N+](C)(C)CCOC(N)=O`, the compound was classed as inactive in test [5]. Further, the z-score was -0.544 (inactive) and -0.486 (inactive) in test [6] (setting [11]); -1.06 and 1.01 in test [6] (setting [12]); 0.575 (inactive) and 0.535 (inactive) in test [4]. Also, the remaining NAD in test [2] is 12 nM (inactive). In test [3], the luciferase signal was 72 AU (inactive).
Consider `NS(=O)(=O)Cc1noc2ccccc12`, for which, in test [5], the result was inactive. The z-score was 0.598 (inactive) and -0.977 (inactive) and -0.661 (inactive) in test [6] (setting [11]); -0.432 and -0.0491 and -0.914 in test [6] (setting [12]); 1.1 (inactive) and -0.005 (inactive) and 0.465 (inactive) in test [4].
As to `NC(N)=NC(=O)Cc1c(Cl)cccc1Cl`, the outcome in test [5] was inactive. The z-score in test [6] (setting [11]) was -0.203 (inactive) and -0.668 (inactive); in test [6] (setting [12]) it was 0.336 and -1.29; in test [4], -0.06 (inactive) and -0.17 (inactive) and -0.035 (inactive). In addition, in test [2], the remaining NAD is 10 nM (inactive).
